Test [1] deals with Glucocorticoid receptor (Homo sapiens) (UniProt P04150). The test can be described thus: ATG_GR_TRANS: Attagene TRANS-FACTORIAL HepG2 Assay for human Glucocorticoid Receptor (GR) (AID 2282978; active = hit-call score of the fitted dose curve at least 0.9, where 1 is the maximum;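 note: activators score as hits since higher reporter transcript over DMSO is fitted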). The note with it: HepG2 Attagene TRANS GR reporter, mRNA transcription. The essentials: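 Exogenous NR-GAL4 fusion activity was assessed through induced GAL4-UAS reporter transcripts in transfected human HepG2 cells, quantified after 24 h by RT-PCR and fluorescent capillary electrophoresis with DMSO as baseline.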
Chain of Glucocorticoid receptor (Homo sapiens) (P04150 whole entry, looked up, the tested form may be a part): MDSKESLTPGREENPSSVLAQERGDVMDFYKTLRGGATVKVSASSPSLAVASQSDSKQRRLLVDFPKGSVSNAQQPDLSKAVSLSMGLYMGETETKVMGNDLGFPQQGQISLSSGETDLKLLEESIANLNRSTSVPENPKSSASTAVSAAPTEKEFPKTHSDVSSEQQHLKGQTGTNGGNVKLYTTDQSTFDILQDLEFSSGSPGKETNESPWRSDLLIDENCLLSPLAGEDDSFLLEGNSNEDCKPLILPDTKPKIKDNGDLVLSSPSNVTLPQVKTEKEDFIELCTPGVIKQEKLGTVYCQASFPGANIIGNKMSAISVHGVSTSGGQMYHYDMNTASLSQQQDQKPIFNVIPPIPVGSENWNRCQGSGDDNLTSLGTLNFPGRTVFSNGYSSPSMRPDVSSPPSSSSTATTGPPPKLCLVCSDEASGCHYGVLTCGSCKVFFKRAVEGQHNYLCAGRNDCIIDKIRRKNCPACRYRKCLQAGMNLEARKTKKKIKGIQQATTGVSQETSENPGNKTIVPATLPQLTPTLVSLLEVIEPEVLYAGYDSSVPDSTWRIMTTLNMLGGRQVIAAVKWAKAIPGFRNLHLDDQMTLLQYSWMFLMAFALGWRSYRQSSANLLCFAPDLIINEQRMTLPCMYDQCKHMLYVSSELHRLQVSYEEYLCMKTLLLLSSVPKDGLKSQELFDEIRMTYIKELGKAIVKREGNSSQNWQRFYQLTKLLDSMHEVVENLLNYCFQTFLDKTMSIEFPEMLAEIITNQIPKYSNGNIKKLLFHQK

In test [2] the target is Bile acid receptor (Homo sapiens) (UniProt Q96RI1). The test can be described thus: ATG_FXR_TRANS: Attagene TRANS-FACTORIAL HepG2 Assay for Farnesoid X Receptor (FXR) (AID 2282979; active = hit-call score of the fitted dose curve at least 0.9, where 1 is the maximum;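 note: hits raise reporter mRNA above DMSO so AC50 marks FXR activation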). As to conditions: HepG2 Attagene TRANS FXR-GAL4 reporter transcription. The essentials:
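Transient transfection of HepG2 with multiplexed GAL4-UAS reporter units; exogenous FXR-GAL4 chimera. Dose 24 h → TriZol RNA → oligo(dT) RT → PCR, 6-FAM primer extension, HpaI cut → CE. Gain vs DMSO.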

The target in test [3] is Oxysterols receptor LXR-beta (Homo sapiens) (UniProt P55055). Kind of test: ATG_LXRb_TRANS: Attagene TRANS-FACTORIAL HepG2 Assay for human Liver X Receptor beta (LXRb) (AID 2282981; active = hit-call score of the fitted dose curve at least 0.9, where 1 is the maximum). As to conditions: HepG2 Attagene TRANS GAL4-LXRb reporter, mRNA. The essentials: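 After 24 h of chemical treatment, transfected HepG2 cells yield total RNA; reporter cDNA is PCR-amplified, FAM-labelled, HpaI-cut and run on capillary electrophoresis. Signal reflects chimeric LXRb-Gal4 activity on GAL4-UAS reporters.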
Chain of Oxysterols receptor LXR-beta (Homo sapiens) (P55055 whole entry, looked up, the tested form may be a part): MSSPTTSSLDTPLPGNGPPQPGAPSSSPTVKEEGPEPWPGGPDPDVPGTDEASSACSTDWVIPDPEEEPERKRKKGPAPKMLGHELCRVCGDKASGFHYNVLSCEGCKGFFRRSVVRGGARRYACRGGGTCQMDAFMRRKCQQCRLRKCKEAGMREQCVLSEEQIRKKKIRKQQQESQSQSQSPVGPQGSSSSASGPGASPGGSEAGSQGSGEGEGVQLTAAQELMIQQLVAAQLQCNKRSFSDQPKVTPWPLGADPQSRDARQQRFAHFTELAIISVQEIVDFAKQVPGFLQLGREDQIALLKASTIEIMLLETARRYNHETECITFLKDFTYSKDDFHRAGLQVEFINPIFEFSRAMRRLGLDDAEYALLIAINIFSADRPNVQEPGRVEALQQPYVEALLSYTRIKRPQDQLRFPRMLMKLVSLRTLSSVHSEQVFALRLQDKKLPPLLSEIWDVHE

Test [4] has as its target Hepatocyte nuclear factor 4-alpha (Homo sapiens) (UniProt P41235). The test can be described thus: ATG_HNF4a_TRANS: Attagene TRANS-FACTORIAL HepG2 Assay for human Hepatocyte Nuclear Factor 4 alpha (HNF4a) (AID 2282982; active = hit-call score of the fitted dose curve at least 0.9, where 1 is the maximum). The note with it: HepG2 HNF4a transactivation reporter, mRNA readout. The essentials: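 Multiplexed reporter assay: transfected HepG2, 24 h exposure, total RNA → oligo(dT) RT → PCR → 6-FAM extension → HpaI digest → CE fluorescence. DMSO = negative control.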

The nature of test [5]: ATG_M_32_TRANS: Attagene TRANS-FACTORIAL HepG2 Assay for M32 Transcription Factor (Internal Marker) (AID 2282984; active = hit-call score of the fitted dose curve at least 0.9, where 1 is the maximum;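 note: transcript level of a background control reporter unit measured by RT-PCR and capillary electrophoresis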). The note with it: HepG2 Attagene TRANS M32 internal marker reporter. The essentials:
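Cell-based TRANS-format assay in HepG2: exogenous chimeric GAL4 reporter units transiently expressed, compounds applied 24 h. Reporter mRNA detected by RT-PCR plus capillary electrophoresis; this readout is an internal background marker.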

For test [6], the target named is Transcriptional activator Myb (Homo sapiens) (UniProt P10242). Kind of test: ATG_Myb_CIS: Attagene CIS-FACTORIAL HepG2 Assay for human Myeloblastosis (Myb) Proto-Oncogene Transcription Factor (AID 2282986). As to conditions: HepG2 Attagene CIS-FACTORIAL Myb reporter transcription; actives raise or lower the signal. The essentials: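 In this HepG2 transient-transfection format, cis-regulated reporter mRNA is quantified 24 h post-dosing by RT-PCR with capillary electrophoresis, fitted bidirectionally to DMSO baseline.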
Chain of Transcriptional activator Myb (Homo sapiens) (P10242 whole entry, looked up): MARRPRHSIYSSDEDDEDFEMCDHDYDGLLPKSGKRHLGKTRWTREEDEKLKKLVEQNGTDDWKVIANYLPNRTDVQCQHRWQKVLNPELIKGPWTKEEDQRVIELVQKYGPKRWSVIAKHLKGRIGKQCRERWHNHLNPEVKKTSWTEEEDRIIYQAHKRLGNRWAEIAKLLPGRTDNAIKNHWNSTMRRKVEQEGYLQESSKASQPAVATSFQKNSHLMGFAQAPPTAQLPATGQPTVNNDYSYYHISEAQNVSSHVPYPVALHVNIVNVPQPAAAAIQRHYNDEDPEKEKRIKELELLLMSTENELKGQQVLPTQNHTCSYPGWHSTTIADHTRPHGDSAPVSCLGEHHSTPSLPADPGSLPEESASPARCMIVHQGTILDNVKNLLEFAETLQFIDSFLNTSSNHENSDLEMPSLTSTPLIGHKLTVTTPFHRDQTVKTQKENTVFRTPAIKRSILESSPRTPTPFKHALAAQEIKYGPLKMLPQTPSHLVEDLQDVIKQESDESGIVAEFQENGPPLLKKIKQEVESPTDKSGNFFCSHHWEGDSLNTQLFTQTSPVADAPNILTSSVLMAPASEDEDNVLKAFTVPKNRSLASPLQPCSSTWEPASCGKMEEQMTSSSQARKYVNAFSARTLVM

Test [7] has as its target Nuclear respiratory factor 1 (Homo sapiens) (UniProt Q16656). The test can be described thus: ATG_NRF1_CIS: Attagene CIS-FACTORIAL HepG2 Assay for human Nuclear Respiratory Factor 1 (NRF1) Orphan Gene (AID 2282987). The note with it: HepG2 NRF1 cis-element reporter, Attagene multiplex; actives raise or lower the signal. The essentials:
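Using DMSO as baseline, gain- or loss-of-signal was fitted for reporter mRNA levels in HepG2 cells transiently transfected with cis-regulated reporter units. Samples were taken 24 h after dosing and read by RT-PCR with capillary electrophoresis.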

Test [8] in a line: ATG_NFI_CIS: Attagene CIS-FACTORIAL HepG2 Assay for human Nuclear Factor I (NFI) (AID 2282989). The note with it: HepG2 cis-regulatory reporter, NFI response element transcription; actives raise or lower the signal. The essentials:
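Transfected HepG2 liver cells, exposed 24 h, supplied total RNA for oligo(dT) reverse transcription and reporter-specific PCR. Labelled, HpaI-cut fragments were sized by capillary electrophoresis; DMSO set the baseline for bidirectional fitting.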

For test [9], the target named is Myc proto-oncogene protein (Homo sapiens) (UniProt P01106). The test can be described thus: ATG_Myc_CIS: Attagene CIS-FACTORIAL HepG2 Assay for human Myelocytomatosis (Myc) Proto-Oncogene Transcription Factor (AID 2282990). As to conditions: HepG2, Attagene cis-reporter transcription factor activity; actives raise or lower the signal. The essentials: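 HepG2, transient MRTU transfection (cis promoters, endogenous TFs); 24 h dosing; TriZol RNA → oligo(dT) RT → PCR → 6-FAM primer extension → HpaI cut → CE. Bidirectional fit vs DMSO.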
Chain of Myc proto-oncogene protein (Homo sapiens) (P01106 whole entry, looked up): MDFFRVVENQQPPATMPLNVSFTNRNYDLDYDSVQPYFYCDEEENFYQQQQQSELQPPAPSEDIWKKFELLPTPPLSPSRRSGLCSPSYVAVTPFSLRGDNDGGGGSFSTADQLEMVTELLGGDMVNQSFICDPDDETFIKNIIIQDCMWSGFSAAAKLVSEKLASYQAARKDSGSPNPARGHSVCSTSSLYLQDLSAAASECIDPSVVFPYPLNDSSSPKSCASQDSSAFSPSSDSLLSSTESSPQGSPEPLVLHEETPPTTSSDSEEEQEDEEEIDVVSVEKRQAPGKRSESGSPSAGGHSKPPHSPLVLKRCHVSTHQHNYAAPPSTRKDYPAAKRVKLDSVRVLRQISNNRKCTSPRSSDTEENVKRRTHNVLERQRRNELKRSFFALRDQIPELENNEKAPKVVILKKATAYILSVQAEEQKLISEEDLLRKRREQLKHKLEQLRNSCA

Test [10] in a line: ATG_NRF2_ARE_CIS: Attagene CIS-FACTORIAL HepG2 Assay for human Nuclear Factor Erythroid 2 Related Factor 2 (NFR2) response to Antioxidant Response Elements (ARE) (AID 2282992).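 For AC50: reporter mRNA level measured by RT-PCR and capillary electrophoresis fluorescence.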 The note with it: HepG2 Attagene ARE/NRF2 reporter, transcription factor activity; actives raise or lower the signal. The essentials: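 Fluorescence intensity of reporter-specific cDNA fragments, separated by capillary electrophoresis, reflects mRNA induction in transfected HepG2 cells at 24 h. Activity is fitted bidirectionally, DMSO serving as baseline.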

The nature of test [11]: ATG_Oct_MLP_CIS: Attagene CIS-FACTORIAL HepG2 Assay for human Octamer-Binding Transcription Factor (Oct) (AID 2282993). As to conditions: HepG2 Attagene cis-factorial Oct reporter, mRNA; actives raise or lower the signal. The essentials:
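Using HepG2 cells bearing transfected cis-reporter constructs, mRNA induction was read after 24 h by fluorescent RT-PCR and capillary electrophoresis, with DMSO defining baseline for gain- or loss-of-signal fits.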

The target of test [12] is Cellular tumor antigen p53 (Homo sapiens) (UniProt P04637). Kind of test: ATG_p53_CIS: Attagene CIS-FACTORIAL HepG2 Assay for human p53 Transcription Factor (AID 2282994). As to conditions: HepG2 p53 cis-element reporter, Attagene mRNA; actives raise or lower the signal. The essentials: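 Transiently transfected HepG2 (multiple cis reporter transcription units); exposure 24 h; reporter RNA via RT-PCR, 6-FAM extension, 2 h HpaI digest at 37 C, CE detection; DMSO baseline.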
Chain of Cellular tumor antigen p53 (Homo sapiens) (P04637 whole entry, looked up): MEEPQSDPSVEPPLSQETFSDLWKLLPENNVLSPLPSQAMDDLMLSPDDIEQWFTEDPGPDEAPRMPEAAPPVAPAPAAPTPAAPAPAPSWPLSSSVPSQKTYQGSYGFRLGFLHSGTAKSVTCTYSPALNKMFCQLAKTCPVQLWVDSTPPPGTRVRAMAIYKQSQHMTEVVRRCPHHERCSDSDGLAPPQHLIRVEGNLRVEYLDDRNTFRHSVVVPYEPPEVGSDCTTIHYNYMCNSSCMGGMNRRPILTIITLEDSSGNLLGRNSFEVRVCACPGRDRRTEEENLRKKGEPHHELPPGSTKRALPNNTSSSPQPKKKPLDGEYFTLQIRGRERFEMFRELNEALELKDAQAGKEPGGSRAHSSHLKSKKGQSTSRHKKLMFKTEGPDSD

Test [13] in a line: BSK_3C_TissueFactor: BioMAP Diversity Plus: 3C Assay for Tissue Factor Biomarker Activity (AID 2282997). As to conditions: BioMAP 3C HUVEC, tissue factor biomarker readout; actives raise or lower the signal. The essentials: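 After a 24 h chemical exposure of primary human umbilical vein endothelial cells, Tissue Factor levels were quantified by ELISA.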
Test [14] is described as follows: BSK_3C_uPAR: BioMAP Diversity Plus: 3C Assay for Urokinase-type plasminogen activator receptor (uPAR) Biomarker Activity (AID 2282998). The note with it: BioMAP 3C HUVEC, uPAR biomarker ELISA; actives raise or lower the signal. The essentials: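 In this endothelial cell-based assay, human umbilical vein primary cells were treated with chemicals and harvested at 24 h. uPAR was quantified using ELISA, with gains or losses fitted relative to DMSO controls.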
(An ELISA detects its analyte on a solid surface through an enzyme-linked reagent.)

Test [15] is described as follows: BSK_3C_VCAM1: BioMAP Diversity Plus: 3C Assay for Vascular cell adhesion molecule 1 (VCAM1) Biomarker Activity (AID 2282999). As to conditions: BioMAP 3C HUVEC, VCAM1 ELISA, cytokine-stimulated; actives raise or lower the signal. The essentials: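 Activity fitted in both directions relative to DMSO, with ELISA measurement of the surface marker on primary HUVEC (3C) at 24 h post-treatment; parallel SRB staining (0.1% SRB, TCA-fixed, 560 nm) flagged overt cytotoxicity.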

A short description of test [16]: BSK_4H_Eotaxin3: BioMAP Diversity Plus: 4H Assay for Eotaxin 3 Biomarker Activity (AID 2283000).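 For outcome: CCL26 protein level quantified by ELISA in parallel with SRB cytotoxicity check.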 The note with it: primary human endothelial cells (HUVEC); actives raise or lower the signal. The essentials: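 Chemicals were added to human umbilical vein endothelium cultures, and Eotaxin-3 was quantified by ELISA at 24 h. Values were derived by bidirectional fitting with DMSO serving as negative control and activity baseline.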

Test [17] is described as follows: ATG_M_06_TRANS: Attagene TRANS-FACTORIAL HepG2 Assay for M06 Transcription Factor (Internal Marker) (AID 2282983; active = hit-call score of the fitted dose curve at least 0.9, where 1 is the maximum;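 note: reporter transcript level by RT-PCR then capillary electrophoresis fluorescence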). As to conditions: HepG2 Attagene TRANS M06 internal marker reporter. The essentials:
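Background control endpoint: reporter mRNA from transiently transfected HepG2 after 24 h dosing, detected by RT-PCR with capillary electrophoresis fluorescence. Analysed for gain versus DMSO.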

Test [18] has as its target Nuclear receptor subfamily 4 group A member 2 (Homo sapiens) (UniProt P43354). Kind of test: ATG_NURR1_TRANS: Attagene TRANS-FACTORIAL HepG2 Assay for human Nuclear Receptor Related Protein 1 (NURR1) (AID 2282985; active = hit-call score of the fitted dose curve at least 0.9, where 1 is the maximum). The note with it: HepG2 Attagene TRANS reporter, mRNA readout. The essentials: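 Measures transcriptional activation by an exogenous NR-Gal4 chimera in transfected HepG2 liver cells. After 24 h, reporter RNA is reverse-transcribed, amplified and resolved by capillary electrophoresis; DMSO defines baseline.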

Test [19] can be described thus: ATG_NF_kB_CIS: Attagene CIS-FACTORIAL HepG2 Assay for human Nuclear Factor Kappa B (NF-kB) (AID 2282991). As to conditions: HepG2 Attagene cis-factorial NF-kB reporter mRNA; actives raise or lower the signal. The essentials: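 Endpoint from a 52-component multiplexed HepG2 reporter panel: cis-regulated transcription units transiently transfected, 24 h dosing, reporter mRNA quantified by RT-PCR and capillary electrophoresis, scored as increase or decrease against DMSO.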

Test [20] deals with Oxysterols receptor LXR-alpha (Homo sapiens) (UniProt Q13133). The test can be described thus: ATG_LXRa_TRANS: Attagene TRANS-FACTORIAL HepG2 Assay for human Liver X Receptor alpha (LXRa) (AID 2282980; active = hit-call score of the fitted dose curve at least 0.9, where 1 is the maximum). As to conditions: HepG2 Attagene TRANS reporter, LXRa transactivation. The essentials:
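Transfect HepG2 with GAL4-UAS multiplex reporter constructs (TRANS format, chimeric receptor-GAL4); treat 24 h; extract RNA, reverse-transcribe, PCR-amplify, FAM-label, HpaI-digest; resolve fragments by capillary electrophoresis. Upward response vs DMSO.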

The term AC50 denotes the midpoint of the concentration-response curve, whichever way the signal moves.

Inconclusive results are not listed. Calls of active or inactive are those of the source. Rule for the calls, unless noted: active = hit-call score of the fitted dose curve at least 0.9, where 1 is the maximum; inactive = score below 0.9.

Chain of Hepatocyte nuclear factor 4-alpha (Homo sapiens) (P41235 whole entry, looked up): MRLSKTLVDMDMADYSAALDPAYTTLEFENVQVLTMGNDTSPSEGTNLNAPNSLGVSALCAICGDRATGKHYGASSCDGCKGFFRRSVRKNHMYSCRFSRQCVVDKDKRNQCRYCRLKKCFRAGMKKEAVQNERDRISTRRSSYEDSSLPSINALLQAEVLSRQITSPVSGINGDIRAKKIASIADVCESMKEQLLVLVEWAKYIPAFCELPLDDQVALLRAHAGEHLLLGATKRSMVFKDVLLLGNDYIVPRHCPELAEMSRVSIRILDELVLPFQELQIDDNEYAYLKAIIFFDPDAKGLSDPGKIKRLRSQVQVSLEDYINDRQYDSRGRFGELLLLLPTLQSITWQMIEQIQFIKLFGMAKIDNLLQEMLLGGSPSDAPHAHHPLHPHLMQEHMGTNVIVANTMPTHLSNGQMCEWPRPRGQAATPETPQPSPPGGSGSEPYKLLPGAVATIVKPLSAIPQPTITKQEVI
Chain of Nuclear respiratory factor 1 (Homo sapiens) (Q16656 whole entry, looked up): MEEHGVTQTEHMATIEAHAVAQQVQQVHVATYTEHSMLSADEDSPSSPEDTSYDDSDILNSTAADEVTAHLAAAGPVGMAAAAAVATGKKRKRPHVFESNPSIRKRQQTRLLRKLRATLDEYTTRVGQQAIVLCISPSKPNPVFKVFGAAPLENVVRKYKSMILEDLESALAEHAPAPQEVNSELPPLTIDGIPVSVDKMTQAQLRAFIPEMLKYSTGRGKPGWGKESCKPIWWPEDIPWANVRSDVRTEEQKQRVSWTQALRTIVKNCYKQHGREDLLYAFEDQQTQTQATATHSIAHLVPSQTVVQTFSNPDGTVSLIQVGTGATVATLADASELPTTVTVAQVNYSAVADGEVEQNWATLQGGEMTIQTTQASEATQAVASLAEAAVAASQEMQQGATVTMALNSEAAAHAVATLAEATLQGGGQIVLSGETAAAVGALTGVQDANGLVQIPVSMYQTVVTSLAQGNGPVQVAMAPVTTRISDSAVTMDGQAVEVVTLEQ
Chain of Bile acid receptor (Homo sapiens) (Q96RI1 whole entry, looked up, the tested form may be a part): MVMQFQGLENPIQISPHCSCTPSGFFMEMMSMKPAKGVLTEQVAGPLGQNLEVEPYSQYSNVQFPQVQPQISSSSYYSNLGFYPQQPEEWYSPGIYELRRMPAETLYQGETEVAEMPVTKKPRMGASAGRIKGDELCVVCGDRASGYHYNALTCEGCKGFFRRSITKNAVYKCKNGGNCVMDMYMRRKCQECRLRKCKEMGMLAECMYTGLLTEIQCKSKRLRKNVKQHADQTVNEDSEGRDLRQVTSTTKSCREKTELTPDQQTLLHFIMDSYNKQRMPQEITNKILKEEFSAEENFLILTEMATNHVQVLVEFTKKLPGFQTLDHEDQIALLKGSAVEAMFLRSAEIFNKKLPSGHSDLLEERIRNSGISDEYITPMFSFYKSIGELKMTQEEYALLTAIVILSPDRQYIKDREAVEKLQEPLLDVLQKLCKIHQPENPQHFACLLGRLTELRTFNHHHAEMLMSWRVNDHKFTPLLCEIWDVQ
Chain of Nuclear receptor subfamily 4 group A member 2 (Homo sapiens) (P43354 whole entry, looked up, the tested form may be a part): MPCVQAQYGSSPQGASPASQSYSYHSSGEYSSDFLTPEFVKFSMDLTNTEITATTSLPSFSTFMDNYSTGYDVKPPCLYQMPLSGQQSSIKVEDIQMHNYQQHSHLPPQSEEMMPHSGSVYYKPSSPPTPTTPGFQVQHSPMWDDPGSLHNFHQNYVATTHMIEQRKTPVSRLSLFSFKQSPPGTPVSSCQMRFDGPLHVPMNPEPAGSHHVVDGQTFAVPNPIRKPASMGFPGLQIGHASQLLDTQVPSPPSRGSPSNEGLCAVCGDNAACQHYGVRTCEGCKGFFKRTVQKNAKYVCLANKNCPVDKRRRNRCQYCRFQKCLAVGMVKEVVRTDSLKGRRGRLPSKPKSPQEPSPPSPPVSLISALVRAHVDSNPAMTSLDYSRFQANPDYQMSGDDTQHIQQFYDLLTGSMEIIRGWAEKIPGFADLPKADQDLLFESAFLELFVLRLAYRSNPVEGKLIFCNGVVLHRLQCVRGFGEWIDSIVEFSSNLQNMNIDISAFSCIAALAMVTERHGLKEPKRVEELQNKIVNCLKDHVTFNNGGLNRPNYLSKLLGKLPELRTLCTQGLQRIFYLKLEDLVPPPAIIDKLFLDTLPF

Take `O=P(OCCCl)(OCCCl)OCCCl`: the call in [1], in [2], in test [3], in test [4], in [5] and in test [6] was inactive. For the same molecule, the molecule was classed as inactive in test [7], in [8], in test [9], in [10], in [11] and in test [12]. For the same molecule, the outcome in [13], in test [14], in [15] and in [16] was inactive.
On to `Clc1ccc(C(c2ccc(Cl)cc2)C(Cl)Cl)cc1`, for which the molecule was called inactive in [1], in [2], in test [3], in test [17], in test [5] and in [18]. Also, the outcome in [6], in test [7], in test [19] and in test [12] was inactive. Further, the AC50 in test [8] was 60.5 µM (active); in test [10] it was 51.1 µM (active); in [11], 49.7 µM (active); in [13], 32.2 µM (active); in test [14], 14.1 µM (active); in test [15], 31.4 µM (active). Also, the AC50 in [16] is 28.7 µM (active).
As to `CCC[CH2][Sn]([Cl])([CH2]CCC)[CH2]CCC`, the AC50 was 1.24 µM (active) in test [1]; 0.0336 µM (active) in [18]; 0.601 µM (active) in test [19]; 0.281 µM (active) in [10]; 0.771 µM (active) in [12]; 0.148 µM (active) in test [13]. The AC50 in [14], in test [15] and in test [16] was 0.148 µM (active) each time. In addition, the call in [2], in test [3], in test [4], in test [17], in [6] and in test [7] was inactive. Moreover, the call in test [8], in test [9] and in test [11] was inactive.
With `N#CC(Br)Br`, the molecule was classed as inactive in test [1], in [2], in test [20], in test [3], in test [17] and in [5]. Moreover, the call in test [6], in test [7], in [8], in [9], in [19] and in [11] was inactive. The outcome in test [13], in test [14], in test [15] and in test [16] was inactive. For the same molecule, the AC50 in test [10] was 74.8 µM (active).
For the molecule `CCCSC(=O)N(CCC)CCC`, the call in test [1], in test [3], in test [4], in test [17], in test [18] and in test [6] was inactive. In addition, the outcome in test [7], in test [8], in test [19], in test [10], in test [11] and in [12] was inactive. Moreover, the result in test [13], in [14], in test [15] and in [16] was inactive.
Take `CCCCCCCCCCCCCN1CC(C)OC(C)C1` (stereo not given): the result in test [1], in [20], in test [17], in test [18], in test [6] and in test [8] was inactive. For the same molecule, the molecule was classed as inactive in test [11], in test [12], in [13], in [14], in test [15] and in test [16]. Also, the AC50 in test [10] is 47 µM (active).
For the molecule `CC(C)(O)c1cnn2c(-c3ccc(F)c(-c4c(F)cccc4C#N)c3)cnc2n1`, the outcome in test [1], in test [5], in [6], in test [8], in test [19] and in test [11] was inactive. The AC50 in [2] was 14.5 µM (active); in [10] it was 19.8 µM (active); in test [12] it was 8.54 µM (active); in [13], 28.2 µM (active); in [14], 31.3 µM (active); in test [15], 35.3 µM (active). For the same molecule, the AC50 in test [16] is 33.6 µM (active).

The values above are taken from PubChem BioAssay (EPA / NIEHS).
